Measured values from PubChem BioAssay AID1159580 (chemical genetic matrix, 2015).
Several values for one entry are separate records, joined by “and”; a condition that tells them apart may be missing. Equal values may be shown once. Screen size: about 5,500 compounds; about 2,000 (36%) were called active. Roughly 18% stayed inconclusive and do not appear here. No stated cut-off is given here; in the data, active means normalized growth mostly below about 0.91 (no sharp cut-off); inconclusive means no clear call, values can overlap the other calls; inactive means mostly above about 0.92. This is one part of the list.

Experiment: chemical genetic growth profiling, strain panel (AID 1159580);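 further: tested at 20 µM; growth read once vehicle control cultures reached saturation at 30 °C; 1 = growth at the plate median or of vehicle wells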
Details: S. cerevisiae deletion strains, growth OD

Measured: normalized growth

CC(=O)OCC(=O)[C@@]1(O)CCC2C3CCC4=CC(=O)CC[C@]4(C)[C@@]3(F)[C@@H](O)C[C@@]21C (stereo partly specified)
inactive: locus YAL021C, strain ccr4, stronger effect = lower value 1.03 | locus YAL026C, strain drs2, stronger effect = lower value 1.01 | locus YAL030W, strain snc1, stronger effect = lower value 1.01 | locus YBL061C, strain skt5, stronger effect = lower value 1.01 | locus YBR009C, strain hhf1, stronger effect = lower value 1.01 | locus YBR021W, strain FUR4, stronger effect = lower value 1.01 | locus YBR023C, strain chs3, stronger effect = lower value 1.03 | locus YBR171W, strain sec66, stronger effect = lower value 1.04 | locus YBR229C, strain ROT2, stronger effect = lower value 1 | locus YBR231C, strain swc5, stronger effect = lower value 0.993 | locus YBR279W, strain paf1, stronger effect = lower value 1.02 | locus YCL011C, strain gbp2, stronger effect = lower value 1.02 | locus YCL016C, strain dcc1, stronger effect = lower value 1.02 | locus YCL029C, strain bik1, stronger effect = lower value 0.995 | locus YCL061C, strain MRC1, stronger effect = lower value 1.02 | locus YCL069W, strain vba3, stronger effect = lower value 1.02 | locus YCR088W, strain abp1, stronger effect = lower value 1.01 | locus YDL005C, strain med2, stronger effect = lower value 1.02 | locus YDL035C, strain GPR1, stronger effect = lower value 0.992 | locus YDL040C, strain nat1, stronger effect = lower value 1 | locus YDL074C, strain BRE1, stronger effect = lower value 1.02 | locus YDL101C, strain DUN1, stronger effect = lower value 1.01 | locus YDL185W, strain tfp1, stronger effect = lower value 0.995 | locus YDL192W, strain arf1, stronger effect = lower value 1 | locus YDR001C, strain nth1, stronger effect = lower value 1.01 | locus YDR069C, strain doa4, stronger effect = lower value 1.01 | locus YDR101C, strain arx1, stronger effect = lower value 0.981 | locus YDR137W, strain rgp1, stronger effect = lower value 1.02 | locus YDR159W, strain sac3, stronger effect = lower value 0.997 | locus YDR162C, strain NBP2, stronger effect = lower value 0.998 | locus YDR195W, strain ref2 1 | locus YDR297W, strain sur2, stronger effect = lower value 1 | locus YDR318W, strain mcm21, stronger effect = lower value 1 | locus YDR334W, strain swr1, stronger effect = lower value 1.03 | locus YDR335W, strain msn5, stronger effect = lower value 1.01 | locus YDR388W, stronger effect = lower value 1 | locus YDR392W, strain spt3, stronger effect = lower value 0.989 | locus YDR502C, strain sam2, stronger effect = lower value 1 | locus YEL003W, strain gim4, stronger effect = lower value 1 | locus YEL037C, strain rad23, stronger effect = lower value 1.01 | locus YEL061C, strain CIN8 (second series), stronger effect = lower value 1.01 | locus YEL061C, strain CIN8, stronger effect = lower value 1 | locus YER015W, strain faa2, stronger effect = lower value 1 | locus YER016W, strain bim1, stronger effect = lower value 1 | locus YER110C, stronger effect = lower value 1 | locus YER111C, strain swi4, stronger effect = lower value 1.02 | locus YER155C, strain BEM2 (second series), stronger effect = lower value 1.01 | locus YER155C, strain BEM2, stronger effect = lower value 1.01 | locus YER167W, strain BCK2, stronger effect = lower value 1.01 | locus YFR010W, strain ubp6, stronger effect = lower value 1.02 | locus YGL078C, strain dbp3, stronger effect = lower value 1.01 | locus YGL086W, strain mad1, stronger effect = lower value 0.989 | locus YGL167C, strain pmr1, stronger effect = lower value 1.01 | locus YGL173C, strain kem1, stronger effect = lower value 1.02 | locus YGL227W, strain vid30, stronger effect = lower value 1.02 | locus YGL240W, strain doc1, stronger effect = lower value 1.01 | locus YGL248W, strain PDE1, stronger effect = lower value 1.01 | locus YGL253W, strain hxk2, stronger effect = lower value 1.01 | locus YGR135W, strain pre9, stronger effect = lower value 1.03 | locus YGR252W, strain gcn5, stronger effect = lower value 1.05 | locus YHR013C, strain ard1, stronger effect = lower value 1.04 | locus YHR027C, strain rpn1, stronger effect = lower value 1.03 | locus YHR030C, strain SLT2, stronger effect = lower value 0.997 and 1.01 | locus YHR079C, strain IRE1 (second series), stronger effect = lower value 1.01 | locus YHR079C, strain IRE1, stronger effect = lower value 0.995 | locus YHR094C, strain hxt1, stronger effect = lower value 1.01 | locus YHR129C, strain ARP1, stronger effect = lower value 1.01 | locus YHR142W, strain chs7, stronger effect = lower value 1.01 | locus YHR200W, strain rpn10, stronger effect = lower value 0.996 | locus YIL066C, strain RNR3, stronger effect = lower value 0.995 | locus YIL073C, strain SPO22, stronger effect = lower value 1.03 | locus YIL125W, strain kgd1, stronger effect = lower value 1 | locus YIR030C, strain dcg1, stronger effect = lower value 0.998 | locus YJL092W, strain hpr5, stronger effect = lower value 1.02 | locus YJL095W, strain BCK1 (second series), stronger effect = lower value 1.01 | locus YJL095W, strain BCK1, stronger effect = lower value 1.03 and 1 | locus YJL115W, strain asf1, stronger effect = lower value 1.03 | locus YJL129C, strain trk1, stronger effect = lower value 1.03 | locus YJL134W, strain LCB3, stronger effect = lower value 1.01 | locus YJL154C, strain vps35, stronger effect = lower value 1.01 | locus YJL164C, strain tpk1, stronger effect = lower value 1.01 | locus YJL166W, strain qcr8, stronger effect = lower value 1.02 | locus YJL168C, strain set2, stronger effect = lower value 1.01 | locus YJL187C, strain SWE1 (second series), stronger effect = lower value 1.01 | locus YJL187C, strain SWE1, stronger effect = lower value 1.01 | locus YJR043C, strain POL32, stronger effect = lower value 0.993
